Data reported in PubChem BioAssay (EPA / NIEHS).
Records with an inconclusive call do not appear. Calls of active or inactive are those of the source. How the source made its calls, unless noted: active means hit-call score of the fitted dose curve at least 0.9, where 1 is the maximum; inactive means score below 0.9.

Key:
[1] = ACEA_ER_80hr: ACEA Biosciences xCELLigence Real-Time Cell Analysis on Estrogen Receptor Agonism for Proliferation (AID 2282667; active means hit-call score of the fitted dose curve at least 0.9, where 1 is the maximum); conditions: T47D proliferation, impedance (xCELLigence), 80 h
Procedure, shortened: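 T47D human breast cells were seeded on electrode plates, monitored overnight, then exposed continuously to compounds in eight-point 1:4 dilutions from 100 uM (max 0.5% DMSO). Impedance-based growth was read at 80 h, fitted upward relative to DMSO.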

[2] = APR_HepG2_CellCycleArrest_24hr: Apredica 24-hour HepG2 Assay for Cell Cycle Arrest (AID 2282905); conditions: imaging, actives raise or lower the signal;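 further: cell cycle arrest scored as ratio of 2N to 4N nuclear DNA content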
Procedure, shortened: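 Cell cycle arrest is scored from nuclear DNA content measured by high-content imaging of Hoechst 33342-stained HepG2 cells following 24-hour treatment at ten concentrations up to 200 uM, with DMSO as baseline.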

[3] = APR_HepG2_NuclearSize_24hr: Apredica 24-hour HepG2 Assay for Nuclear Size (AID 2282907); conditions: high-content imaging, actives raise or lower the signal
Procedure, shortened: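 Compounds in DMSO (final 0.5%) were added to human HepG2 hepatoma cells at ten concentrations up to 200 uM for 24 hr. Fixed nuclei were stained with Hoechst 33342, and nuclear diameter was quantified from automated images.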

[4] = APR_HepG2_CellLoss_24hr: Apredica 24-hour HepG2 Assay for Cell Loss (AID 2282908); conditions: high-content imaging;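 on AC50: fit in both directions so a hit may be cell loss or gain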
Procedure, shortened: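 Cell number is quantified by fluorescence imaging of Hoechst 33342-stained nuclei following dosing at 0.39–200 uM in 0.5% DMSO. Curves are fitted in both directions from the DMSO baseline.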

[5] = APR_HepG2_MicrotubuleCSK_24hr: Apredica 24-hour HepG2 Assay for Microtubule CSK Stabilty (AID 2282909); conditions: HepG2 microtubule cytoskeleton imaging, actives raise or lower the signal
Procedure, shortened: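 Steps: dose HepG2 for 24 h (0.39–200 uM, 0.5% DMSO); fix 30 min in 3.7% formaldehyde at room temperature; permeabilize; stain alpha-tubulin 60 min; image microtubule cytoskeleton at 20x. Signal change fitted in both directions relative to DMSO.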

[6] = APR_HepG2_MitoticArrest_24hr: Apredica 24-hour HepG2 Assay for Mitotic Arrest (AID 2282910); conditions: high-content imaging, actives raise or lower the signal
Procedure, shortened: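 HepG2 human liver cells were exposed to compounds at 0.39–200 uM (10 concentrations, duplicate) in 0.5% v/v DMSO for 24 hr, then fixed and immunostained for phospho-histone H3 with Hoechst 33342. Mitotic arrest came from HCS fluorescent imaging, fitted bidirectionally against DMSO.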

[7] = APR_HepG2_MitoMembPot_24hr: Apredica 24-hour HepG2 Assay for Mitochondrial Membrane Potential (AID 2282911); conditions: imaging, actives raise or lower the signal
Procedure, shortened: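 HepG2 human liver cells were exposed 24 hr to compounds at 0.39–200 uM (final DMSO 0.5% v/v) in duplicate. MitoTracker Red CMXRos (250 nM, 30 min) was loaded before formaldehyde fixation; fluorescence was imaged by ArrayScan HCS and fitted bidirectionally versus DMSO.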

[8] = APR_HepG2_MitoMass_24hr: Apredica 24-hour HepG2 Assay for Mitochondrial Mass (AID 2282912); conditions: high-content imaging, actives raise or lower the signal
Procedure, shortened: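 The liver line HepG2 was dosed in duplicate across a 0.39–200 uM series, with final DMSO held at 0.5% v/v, and harvested at 24 hr. High-content imaging measured mitochondrial dye staining.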

[9] = APR_HepG2_p53Act_24hr: Apredica 24-hour HepG2 Assay for p53 Activation (AID 2282913); conditions: high-content imaging, actives raise or lower the signal;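 further: p53 protein immunofluorescence averaged per cell in HepG2 with Hoechst nuclei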
Procedure, shortened: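 HepG2 cells exposed 24 hr to compounds at 0.39–200 uM (10 concentrations, duplicate), final DMSO 0.5% v/v. After formaldehyde fixation and Triton permeabilization, p53 was immunolabeled (sheep anti-p53, Cy5 secondary) with Hoechst 33342 nuclear counterstain, then imaged by high-content fluorescence microscopy.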

[10] = APR_HepG2_CellCycleArrest_72hr: Apredica 72-hour HepG2 Assay for Cell Cycle Arrest (AID 2282914); conditions: high-content imaging, actives raise or lower the signal
Procedure, shortened: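 HepG2 cells were exposed to compounds at 0.39–200 uM (0.5% v/v DMSO final, duplicates) for 72 hr, fixed in 3.7% formaldehyde, permeabilized and stained with Hoechst 33342. Nuclear DNA content was quantified by high-content imaging; gain or loss of signal was fitted bidirectionally against DMSO.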

Measured: AC50

Cc1cccc(C)c1O
inactive: all assays above

CCCCCCCCCCCCCCCC
not listed: [10]
inactive: all other assays above

NCC1(Cc2noc(=O)[nH]2)CCCCC1
inactive: all assays above

Cc1cc(NC(=O)C(=O)O)cc(C)c1Oc1ccc(O)c2c1CCC2
not listed: [7] | [9] | [10]
inactive: all other assays above

Nc1ccc(S(=O)(=O)c2ccc(N)cc2)cc1
not listed: [10]
inactive: all other assays above

CC(C)c1ccc(C(=O)N=C(N)N)cc1S(C)(=O)=O
inactive: all assays above

CNCc1cc(F)ccc1Oc1ccc(Cl)c(Cl)c1
inactive: [1] | [2] | [5] | [10]
active: [3] 54.7 µM | [4] 101 µM | [6] 31.4 µM | [7] 109 µM | [8] 32.6 µM

CC(=O)OCCOCCOCCOC(C)=O
not listed: [9]
inactive: all other assays above

C1CCC(SSC2CCCCC2)CC1
active: [2] 72.3 µM | [4] 77.9 µM
not listed: [9] | [10]
inactive: all other assays above

CN1CCCC1=O
not listed: [9]
inactive: all other assays above

COC(=O)c1ccc(O)cc1
not listed: [10]
inactive: all other assays above

COCCOC[C@H](CC1(C(=O)NC2CCC(C(=O)O)CC2)CCCC1)C(=O)Oc1ccc2c(c1)CCC2 (stereo partly specified)
not listed: [9] | [10]
inactive: all other assays above

CCNc1cccc(C)c1
not listed: [10]
inactive: all other assays above

CCCCCCCCCCCC(=O)OC
not listed: [9] | [10]
inactive: all other assays above

CCCCCCC(=O)OCC
not listed: [9] | [10]
inactive: all other assays above

COc1ccc2c(c1)c(CC(=O)O)c(C)n2C(=O)c1ccc(Cl)cc1
active: [2] 76.4 µM | [10] 100 µM
not listed: [9]
inactive: all other assays above

O=c1c(O)c(-c2ccc(O)c(O)c2)oc2cc(O)cc(O)c12
active: [1] 26.4 µM | [2] 58.4 µM | [7] 64.2 µM
not listed: [10]
inactive: all other assays above

CNC(=O)[C@H]1O[C@@H](n2cnc3c(NCc4cc(Cl)ccc4OCc4cc(C)no4)ncnc32)[C@H](O)[C@@H]1N
active: [7] 0.0385 µM
inactive: all other assays above

O=C(OCCCCCOC(=O)c1ccccc1)c1ccccc1
not listed: [9] | [10]
inactive: all other assays above

CCCCCCOCCO
not listed: [7] | [9] | [10]
inactive: all other assays above

CC(=O)C(C)=CC1C(C)=CCCC1(C)C (stereo unspecified)
not listed: [7] | [9] | [10]
inactive: all other assays above

CCCCCCCCCCCCCCCCCC(=O)O
active: [1] 2.04 µM
not listed: [10]
inactive: all other assays above

CCCCCC(=O)O
not listed: [9]
inactive: all other assays above

CN1CCN(Cc2cc(-c3ccc4[nH]c(=O)oc4c3)co2)[C@@H](c2ccc(F)cc2)C1
active: [4] 89.7 µM | [5] 148 µM | [6] 42.1 µM | [10] 83.5 µM
not listed: [9]
inactive: all other assays above

Cc1ccc(Cl)cc1
not listed: [10]
inactive: all other assays above

NC(=O)Cn1c(=O)cc(CCN2CCN(c3nccc4sccc34)CC2)c2ccc(F)cc21
not listed: [10]
inactive: all other assays above

Nc1ccc2c(c1)C(=O)c1ccccc1C2=O
not listed: [10]
inactive: all other assays above

CCOc1ccc2c(c1)C(C)=CC(C)(C)N2
not listed: [10]
inactive: all other assays above

NS(=O)(=O)c1cc2c(cc1Cl)NCNS2(=O)=O
not listed: [9] | [10]
inactive: all other assays above

CCOC(=O)CCC(=O)OCC
not listed: [1] | [10]
inactive: all other assays above

CN[C@H]1CC[C@@H](c2ccc(Cl)c(Cl)c2)c2ccc(S(N)(=O)=O)cc21
active: [4] 15.1 µM
not listed: [7] | [10]
inactive: all other assays above

Nc1ccccc1N
active: [2] 15.8 µM | [4] 12.9 µM | [9] 32.3 µM | [10] 5.63 µM
not listed: [7]
inactive: all other assays above

Cc1ccc2ncccc2c1
not listed: [7]
inactive: all other assays above

OC[C@@H](O)[C@@H](O)[C@H](O)[C@H](O)CO
not listed: [7] | [10]
inactive: all other assays above

CCCCCCCC=O
not listed: [1] | [9] | [10]
inactive: all other assays above

FC(F)(F)C(F)(F)C(F)(F)C(F)(F)C(F)(F)C(F)(F)CCI
not listed: [1] | [9] | [10]
inactive: all other assays above

CC(=O)Oc1ccccc1C(=O)O
not listed: [7] | [9]
inactive: all other assays above

O=C(O)Cc1ccccc1Nc1c(Cl)cccc1Cl
active: [1] 50 µM
not listed: [7]
inactive: all other assays above

CCCCOC(=O)CCCCCCCCC(=O)OCCCC
not listed: [7] | [9]
inactive: all other assays above

CCCCCCCCCCC
not listed: [7] | [9]
inactive: all other assays above

CCCCCCCCCCCCCO
active: [4] 138 µM | [5] 117 µM | [6] 107 µM | [10] 52.3 µM
not listed: [7]
inactive: all other assays above

CCCCN(CCCC)CCCC
not listed: [1] | [10]
inactive: all other assays above

CCc1c(C(=O)NN2CCCCC2)nn(-c2ccc(Cl)cc2Cl)c1-c1ccc(Br)cc1
active: [1] 1.69 µM | [2] 27.9 µM | [4] 21.5 µM | [5] 39 µM | [6] 46.8 µM | [8] 47 µM
inactive: [3]

CC(CO)OC(C)CO (stereo unspecified) (tested in a mixture with another compound)
not listed: [1] | [10]
inactive: all other assays above

COc1cc(S(=O)(=O)O)c(C)cc1N=Nc1c(O)ccc2cc(S(=O)(=O)O)ccc12
active: [7] 100 µM
not listed: [1] | [10]
inactive: all other assays above

Clc1cc(Cl)c(Cl)cc1Cl
not listed: [7] | [9]
inactive: all other assays above

O=C(N[C@@H](Cc1ccccc1)[C@@H](O)C(=O)N1C[C@@H](O)[C@@H](O)C1)c1cc2cc(Cl)ccc2[nH]1
not listed: [7] | [10]
inactive: all other assays above

O=[N+]([O-])C(CO)(CO)CO
not listed: [7]
inactive: all other assays above

Cc1cccc([N+](=O)[O-])c1C
not listed: [7]
inactive: all other assays above
